Source: PubChem (National Center for Advancing Translational Sciences (NCATS))
D2 PAM-1 – D2 dopamine receptor (human) potentiation | P14416 | HEK293 T-REx D2, calcium flux, EC20 dopamine potentiation | AID 485347 | actives 0.34% (n = 340,000) | potentiation, % at 10 µM;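 active = potentiation over 3 SD above the plate norm, cut at about 30% in these data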
Target sequence (P14416 whole entry, looked up): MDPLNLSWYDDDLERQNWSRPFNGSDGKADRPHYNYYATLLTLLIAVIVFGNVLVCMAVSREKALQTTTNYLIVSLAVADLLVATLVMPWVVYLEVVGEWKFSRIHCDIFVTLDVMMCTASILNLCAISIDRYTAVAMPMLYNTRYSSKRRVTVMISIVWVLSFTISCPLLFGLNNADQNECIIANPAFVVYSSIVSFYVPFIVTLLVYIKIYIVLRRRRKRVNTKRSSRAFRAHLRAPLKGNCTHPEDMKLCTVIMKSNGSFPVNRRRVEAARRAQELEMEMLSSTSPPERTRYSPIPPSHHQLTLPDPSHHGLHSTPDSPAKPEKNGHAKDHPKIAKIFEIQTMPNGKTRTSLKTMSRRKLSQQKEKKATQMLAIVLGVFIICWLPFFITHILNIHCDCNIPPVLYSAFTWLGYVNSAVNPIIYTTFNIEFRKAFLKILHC
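Potentiation of an EC20 dopamine calcium response is measured in a force-coupled, tetracycline-inducible Hek293 Trex D2 line. Compound-only kinetic reads over 180 s flag agonists before dopamine addition.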
D2 antagonist – D2 dopamine receptor (human) antagonism; P14416; HEK293 TREx D2 cells, calcium flux, dopamine EC80; inhibition, % at 10 µM; actives 2% (n = 340,000); AID 485344; in the data active = inhibition above about 30%; inactive = below that, where a call was filed
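Measurement of antagonist activity uses fluorescent calcium dye in inducible HEK293 T-REx D2 cells: 10 s baseline, compound addition with 180 s read, EC80 dopamine addition with a further 180 s read.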
D2 ag-1 – activates the human D2 dopamine receptor; P14416; activation, % (concentration not given with the values); DiscoveRx PathHunter D2 beta-arrestin, luminescence, 90 min; 100% = 57 uM dopamine signal; actives 0.084% (n = 360,000); in the data active = activation above about 40%; inconclusive = between about 15% and that limit
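DiscoveRx PathHunter D2 beta-arrestin cells (2,100/well) attached overnight, then compound-stimulated 90 min at 37 C in HBSS/10 mM HEPES/0.1% Tween-20 buffer; beta-galactosidase complementation read by luminescence after 1 h at ambient temperature. Dopamine 57 uM final (EC100) as control.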
D2 PAM-2 – potentiates the human D2 dopamine receptor allosterically. DiscoveRx D2 beta-arrestin cells, luminescence, 90 min; 100% = 57 uM dopamine signal. potentiation, % (concentration not given with the values). actives 0.23% (n = 360,000); in the data active = potentiation above about 50%; inconclusive = mostly about 30% to 49%
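D2 cells co-treated with compound plus 50 nM dopamine (EC20) for 90 min at 37 deg C to detect potentiation. Beta-arrestin recruitment was read as enzyme-fragment luminescence after 1 h at ambient temperature. Full response was set by 57 uM dopamine.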
D2 ag-2 – agonists of human D2 dopamine receptor | HEK293 T-REx D2 cells, calcium flux agonist mode | activation, % at 2 µM | actives 0.53% (n = 340,000) | AID 485358;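 active = activation over 3 SD above normal in the single-dose calcium agonist read, cut at about 30% in these data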
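Calcium-flux readout, 1 cycle/sec over 180 s following compound pin transfer, in inducible HEK293 Trex D2 cells (force-coupled); dopamine controls included. Positive calcium responses during this window marked compounds as potential agonists.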
D3 ag – D3 receptor agonism confirmed, beta-arrestin readout; shares compounds with D2 ag-2; DiscoveRx D3 beta-arrestin cells, luminescence, 90 min; Potency, µM (top dose mostly 76.9 µM), most hits filed as activators; actives 4% (n = 2,300); note: nearly all actives have a fitted effect of over 70% in size
D2 ag-3 – counter-screen for D3 agonists: human D2 dopamine receptor agonism; shares compounds with D2 ag-2; DiscoveRx PathHunter D2 beta-arrestin, luminescence, 90 min; response scale: percent relative to full dopamine signal; Potency, µM (titrated, usually from 76.9 µM), actives largely listed as activators; actives 5.9% (n = 2,300); AID 720507; note: nearly all actives have a fitted effect of over 70% in size
Large screens that a line does not name were inactive (follow-up assays come after a bar, where shown). Shown are actives, neighbours in structure and some others; about 2.4% of the full set was active somewhere. Unless noted, calls come from the whole dose curve; as a rule, active = well fitted activation curve with a large enough effect; inconclusive = small, poorly fitted or top-dose-only effect; inactive = flat fitted curve, though single readings scatter.

CN(CC(=O)Nc1ccc(F)cc1)C(=O)CSc1ccc2c(c1)OCCO2	none
Cn1c(CC(=O)NNC(=O)c2ccccc2[N+](=O)[O-])nc2ccccc21	none | D3 ag inactive | D2 ag-3 inactive
CC(C)n1cc(C(=O)N2CCCC(N3CCN(c4cccc(Cl)c4)CC3)C2)cn1 (stereo not given)	D2 ag-2 52.4 | D3 ag inactive | D2 ag-3 inactive
Cc1cc(C)c(Cn2c3ccccc3c3cnn(CC(=O)N4CCCCCC4)c(=O)c32)c(C)c1	none (no result: D2 antagonist, D2 ag-1, D2 PAM-2)
COc1cccc(CN2CCN(Cc3cc4ccccc4o3)CC2CCO)c1 (stereo not given)	D2 ag-2 43 | D3 ag inactive | D2 ag-3 inactive
OCCC1CN(C/C=C/c2ccco2)CCN1Cc1ccccc1 (stereo not given)	none | D3 ag inactive | D2 ag-3 inactive
Cc1ccc(S(=O)(=O)N2CCOCC2)cc1C(=O)N1CCN(c2ncccn2)CC1	D2 ag-2 35.7 | D3 ag inactive | D2 ag-3 inactive
CCOc1ccc(CN2CCN(C(=O)c3ccco3)CC2)cc1	D2 ag-1 54.3, D2 PAM-2 57.2 (no result: D2 PAM-1, D2 antagonist, D2 ag-2) | D3 ag inconclusive | D2 ag-3 4.47µM
COc1ccccc1CNC(=O)CCn1c(=O)c2ccccc2n(CC(=O)Nc2cc(Cl)ccc2C)c1=O	none (no result: D2 antagonist, D2 ag-1, D2 PAM-2)
O=C(CSc1ccc(-c2ccccn2)nn1)Nc1cccc(F)c1	D2 ag-2 71.1 | D3 ag inactive | D2 ag-3 inactive
COc1ccccc1C(=O)N(Cc1nc(-c2cccc(C)c2)no1)C(C)C	none (no result: D2 antagonist, D2 ag-1, D2 PAM-2)
O=C(CN1CCN(c2ccccn2)CC1)Nc1ccccc1Br	D2 antagonist 38.0, D2 ag-1 inconclusive, D2 ag-2 46.7 | D3 ag inactive | D2 ag-3 inactive
O=C(Nc1ccc(F)cc1)c1oc2ccccc2c1NC(=O)C12CC3CC(CC(C3)C1)C2	none (no result: D2 antagonist, D2 ag-1, D2 PAM-2)
COc1ccccc1CNCC(=O)Nc1cc(S(=O)(=O)N2CCOCC2)ccc1Cl	D2 antagonist 84.8 | D3 ag inactive | D2 ag-3 inconclusive
O=C(CN1CCc2ccccc2C1)Nc1cc(S(=O)(=O)N2CCOCC2)ccc1N1CCCC1	D2 antagonist 83.2, D2 ag-2 76.3 | D3 ag inactive | D2 ag-3 inactive
Cc1ccc(NCc2cccn2-c2nnc(N3CCC(C(=O)NCc4ccccc4C)CC3)s2)cc1	none (no result: D2 antagonist, D2 ag-1, D2 PAM-2)
CCN(CC)S(=O)(=O)c1ccc(C)c(NC(=O)CNCc2ccccc2OC)c1	D2 antagonist 96.3, D2 ag-1 inconclusive, D2 ag-2 81.7 | D3 ag inconclusive | D2 ag-3 inconclusive
CCCCC(=O)OCc1c(-c2cccc(OC)c2)ncc2ccccc12	none | D3 ag inactive | D2 ag-3 inactive
O=C(O)[C@@H]1[C@H]2C[C@H]3c4[nH]c5ccccc5c4CCN3C[C@@H]2CC[C@@H]1O	D2 antagonist 68, D2 ag-2 41 | D3 ag inactive | D2 ag-3 inconclusive
O=C(CN1CCN(c2ccc(O)cc2)CC1)Nc1cc(S(=O)(=O)N2CCCC2)ccc1Cl	D2 antagonist 43.9, D2 ag-2 53.9 | D3 ag 39.8µM | D2 ag-3 inconclusive
Cc1ccc(NCc2ccccc2O)cc1	none
CCOC(=O)N1CCC(c2cc(=O)n3[nH]cc(C(=O)OC)c3n2)CC1	none
COc1ccc(C)cc1NC(=O)CN1CCN(c2ccccn2)CC1	D2 ag-2 53.1 | D3 ag inactive | D2 ag-3 inactive
CCN(CC)S(=O)(=O)c1cccc(C(=O)N/N=C2\CC(=O)CC(C)(C)C2)c1	none | D3 ag inactive | D2 ag-3 inactive
COc1ccccc1C(C)NCC(=O)NCC(=O)Nc1ccc(F)c(F)c1F (stereo not given)	none
COCCNC(=O)c1c[nH]c2ccc(S(=O)(=O)N3CCc4ccccc43)cc2c1=O	none
OC(COc1ccc(Cl)c2ccccc12)CN1CCN(c2ccccn2)CC1 (stereo not given)	D2 antagonist 35, D2 ag-2 54 | D3 ag 14µM | D2 ag-3 inconclusive
CCOc1ccc2nc(N(CCCN(C)C)C(=O)c3ccc(S(=O)(=O)N4CCCC4)cc3)sc2c1	D2 antagonist 31 | D3 ag inactive | D2 ag-3 inactive
COc1ccc(NC(=O)COc2coc(CN3CCN(c4ccccc4)CC3)cc2=O)cc1	D2 ag-2 50 | D3 ag inactive | D2 ag-3 inactive
O=C(c1cc(-c2ccc(F)cc2)on1)N1CCCC1	none | D3 ag inactive | D2 ag-3 inactive
CC(=O)c1cccc(NC(=O)CCCSc2nc(-c3ccco3)cc(C(F)(F)F)n2)c1	none (no result: D2 antagonist, D2 ag-1, D2 PAM-2)
COc1ccc(CNC(=O)CCS(=O)(=O)c2cc(Br)cc3c2N(C(C)=O)C(C)C3)cc1 (stereo not given)	none (no result: D2 antagonist, D2 ag-1, D2 PAM-2)
CC(=O)c1ccc(NC(=O)CN2CCN(c3ccccc3)CC2)cc1	D2 antagonist 37, D2 ag-1 inconclusive, D2 ag-2 83 | D3 ag inconclusive | D2 ag-3 inconclusive
COC(=O)[C@H](Cc1ccccc1)NS(=O)(=O)N[C@@H](Cc1ccccc1)C(=O)OC	none | D3 ag inactive | D2 ag-3 inactive
CC(=O)c1ccc(OCC(O)CN2CCc3ccccc3C2)cc1 (stereo not given)	D2 ag-2 43 | D3 ag inactive | D2 ag-3 inactive
O=C1CN(C(=O)c2ccc(S(=O)(=O)N3CCCCC3)cc2)C(c2ccc(F)cc2)c2cc(Cl)ccc2N1 (stereo not given)	none (no result: D2 antagonist, D2 ag-1, D2 PAM-2)
CCN(CC)CCCN=C1N[C@@H](c2ccccc2)C(C(=O)OC)=C(C)N1CC	D2 ag-2 76.7 | D3 ag inactive | D2 ag-3 inactive
CCSc1nc(CC)c2c(c1C#N)CCCC2	D2 ag-2 56 | D3 ag inactive | D2 ag-3 inactive
O=C(CSc1cccc(C(F)(F)F)c1)NC(=O)c1ccccc1	none
CCOc1ccc(S(=O)(=O)NCC(c2ccco2)S(=O)(=O)c2ccc(F)cc2)cc1 (stereo not given)	none (no result: D2 antagonist, D2 ag-1, D2 PAM-2)
CN(C)CCNc1ncnc2oc(-c3ccccc3)c(-c3ccccc3)c12	none
CC1(C)CC(=O)C=C(c2ccc3ccccc3c2)C1	none (no result: D2 antagonist, D2 ag-2) | D3 ag inactive | D2 ag-3 inactive
Cc1ccccc1CNC(=O)c1oc2c(c1C)-c1[nH]ncc1CC2	none (no result: D2 antagonist, D2 ag-1, D2 PAM-2)
Oc1ccc(C2CNCc3sccc32)cc1O (stereo not given)	D2 antagonist 95.8, D2 ag-1 63.0, D2 PAM-2 70.7, D2 ag-2 84.2 | D3 ag 3.55µM | D2 ag-3 2.82µM
CS(=O)(=O)c1ccccc1-c1nnc(-c2ccc(Cl)cc2)o1	none
O=C(Nc1ccc(S(=O)(=O)N2CCCCC2c2cccnc2)cc1)c1ccc(Br)cc1 (stereo not given)	none (no result: D2 antagonist, D2 ag-1, D2 PAM-2)
O=C(c1ccccc1)N1CCN(c2ccccc2F)CC1	none
